In PubChem BioAssay AID2603 (Johns Hopkins Ion Channel Center, 2010):
Measured potencies and affinities stand elsewhere. The source made the active and inactive calls.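 How the source made its calls: active means a compound that raises KCNQ2 potassium channel current at -35 mV at one or more tested doses; inactive means no rise at any dose.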

What follows are compounds tested against Potassium voltage-gated channel subfamily KQT member 2 (Rattus norvegicus) (UniProt O88943) (assay: potentiation of rat KCNQ2 current – cell-based, automated electrophysiology, mechanism study for KCNQ2 potentiator project, dose response (AID 2603)). Details: KCNQ2-CHO cells, automated patch clamp current potentiation; at 30 µM (top of the series).
Chain of Potassium voltage-gated channel subfamily KQT member 2 (Rattus norvegicus) (O88943 whole entry, looked up): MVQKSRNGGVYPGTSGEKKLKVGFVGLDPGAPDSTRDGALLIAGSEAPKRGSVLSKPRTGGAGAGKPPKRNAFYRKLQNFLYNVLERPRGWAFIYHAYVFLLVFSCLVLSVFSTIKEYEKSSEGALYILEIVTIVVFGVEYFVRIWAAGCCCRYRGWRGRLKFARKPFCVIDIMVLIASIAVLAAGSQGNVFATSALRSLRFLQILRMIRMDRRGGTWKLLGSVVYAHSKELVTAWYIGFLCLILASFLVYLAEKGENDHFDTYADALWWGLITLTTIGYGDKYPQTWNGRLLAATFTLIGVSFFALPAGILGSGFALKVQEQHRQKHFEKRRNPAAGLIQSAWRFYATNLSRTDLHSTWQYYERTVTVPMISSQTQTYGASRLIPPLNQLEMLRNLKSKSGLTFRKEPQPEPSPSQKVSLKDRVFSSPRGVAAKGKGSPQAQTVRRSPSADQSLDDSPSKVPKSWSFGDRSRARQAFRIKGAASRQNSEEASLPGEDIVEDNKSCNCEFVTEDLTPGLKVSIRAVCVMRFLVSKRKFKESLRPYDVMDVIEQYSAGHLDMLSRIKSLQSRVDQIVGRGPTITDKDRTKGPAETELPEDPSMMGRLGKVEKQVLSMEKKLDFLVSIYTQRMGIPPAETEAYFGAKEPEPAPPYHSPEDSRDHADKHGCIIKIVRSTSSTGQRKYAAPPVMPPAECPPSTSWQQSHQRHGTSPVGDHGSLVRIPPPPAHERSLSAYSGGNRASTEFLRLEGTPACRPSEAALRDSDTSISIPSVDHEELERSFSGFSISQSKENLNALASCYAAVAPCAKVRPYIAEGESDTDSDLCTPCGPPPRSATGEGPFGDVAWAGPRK

outcome, inactive:
O=c1c(O)c(-c2cccs2)oc2ccc(Cl)cc12, CC1(C)CCc2cc(-c3ccn(S(=O)(=O)c4ccccc4Cl)n3)ccc2O1, CCCCCC/C(C)=C1/SC(=S)NC1=O, Nc1cc(N2CCCCC2)c(Cl)cc1[N+](=O)[O-], Cc1ccc(C(=O)NC2(O)C(=O)c3ccccc3C2=O)cc1C, CC(C)c1ccc2nc(NC(=O)C3CC3)sc2c1, Oc1c(Br)cc(Br)cc1C=Nc1ccc2[nH]ncc2c1, Cc1ccc(C(C2=C(O)CC(C)(C)CC2=O)C2C(=O)CC(C)(C)CC2=O)o1 (configuration not stated), S=C(NCCc1cccc(Cl)c1)NCc1ccccc1, COc1ccc(C(=O)CCS(=O)(=O)c2ccc(F)cc2)cc1OC, CC1=C(C)/C(=N\OS(=O)(=O)c2ccccc2)C=CC1=O, O=C(Cc1ccccc1)Nc1cccc(N2CCCC2)c1, Cc1nn(-c2cccc(C(F)(F)F)c2)c(Cl)c1/C=N/Nc1cccc(C(=O)O)c1

potentiation, 57:
CC1=C(C(=O)OCC2CCCCC2)C(c2cccc(O)c2)NC(=O)N1 (configuration not stated)

potentiation, 62.7:
CCC(O)(CC)C(=O)N(Nc1ccc(C)cc1)c1ccc(C)cc1

potentiation, 81.9:
O=C(O)c1cc(NN=C2c3ccccc3-c3ccccc32)ccc1Cl

potentiation, 72.4:
COc1cc(C)c(C(=O)Oc2cc(C)c(C(=O)O)c(O)c2)c(O)c1
